We go through 45 compounds from PubChem BioAssay AID2685 (National Center for Advancing Translational Sciences (NCATS), 2010).

About 2,100 (0.66%) of roughly 320,000 compounds were called active. Not shown: some 53% with an inconclusive outcome. The call rests on the fitted dose curve; in most records, active means well fitted inhibition curve with a large enough effect in the signal ratio, with a control signal flat (not every such curve was filed as active); inconclusive means small, poorly fitted or top-dose-only effect, or effect the other way, or a change in a side signal; inactive means flat fitted curve, though single readings scatter; the % refers to the signal ratio. The list comes from a sample in which actives are over-represented; it also holds similar structures and randomly drawn compounds.
Potency means the concentration at half of the fitted maximal effect.

The experiment is described as follows: qHTS Assay for Lipid Storage Modulators in Drosophila S3 Cells.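 On cell number change: cells counted by Cell Tracker Red CMTPX staining in the red channel.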 On lipid storage change, negative = inhibition: on the % scale 0 is the no-effect control and ±100 the full control effect. The note with it: BODIPY lipid droplet fluorescence, 18-24 h, cells fed with added oleic acid; cell number change: measured here: cell count max response; series mostly up to 46.1 µM; lipid storage change, negative = inhibition: at the top concentration. The method, boiled down: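 Drosophila S3 cells got compounds at several concentrations plus oleic acid (400 uM solution). Laser-scanning cytometry with 488 nm excitation read lipid droplets at 500-530 nm and cells at 575-640 nm. Percent activity was relative to 20 uM Triacsin C.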
For orientation: Quantitative high-throughput screening tests each substance at several concentrations.
Regarding `COc1cn(-c2ccccc2)nc1C(=O)OCC(=O)Nc1ccc(C)c(C)c1`, the “lipid storage change, negative = inhibition” value was 8.1% (inactive) and the cell number change turned out to be -22.3%.
Take `CCN(CC(=O)Nc1ccccc1C(F)(F)F)C(=O)CSCc1ccc(C)cc1`: the “lipid storage change, negative = inhibition” value was 14.9% (inactive) and the cell number change stood at 3.04%.
On the same counts, the results for `O=C1C=Cc2ccccc2/C1=C/c1[nH]c(=O)[nH]c1O` are 5.67% (inactive) and 1.79%.
On to `O=C(Nc1nccs1)c1ccccc1Br`, for which the compound was called inactive and the cell number change was 3.63%.
For `Cc1ccc(NC(=O)c2cccs2)cc1NC(=O)c1cccc(F)c1`, the “lipid storage change, negative = inhibition” value is 16.8% (inactive) and the cell number change is 9.07%.
On to `CCn1c(=O)c2sccc2n2c(CCCC(=O)NC3CCN(Cc4ccccc4)CC3)nnc12`, for which the “lipid storage change, negative = inhibition” value is -11.5% (inactive).
As to `O=C(CSc1ncnc2sccc12)Nc1ccc(S(=O)(=O)N2CCOCC2)cc1`, the Potency is 14.6 µM (active) and the cell number change was 4.37%.
With `COc1ccc(NC(=O)C2CCCN(C(=O)Nc3ccc(OC)cc3)C2)cc1` (centres undefined), the Potency was 1.03 µM (active) and the cell number change was 16.7%.
With `O=C(CCNC(=O)c1ccccc1Cl)Nc1nc2ccccc2s1`, the “lipid storage change, negative = inhibition” value is 6.98% (inactive) and the cell number change was determined as 9.97%.
`CC(C)(C)c1nc(CN2CCCCC2)cc(CN2CCCCC2)c1O`: the Potency is 20.6 µM (active) and the cell number change is -1.12%.
The like results for `c1ccc(Cc2ccc(OCCn3ccnc3)cc2)cc1` were, in that order, 3.66 µM (active) and -8.07%.
For `COc1ccc(CCNC(=O)c2ccc3c(c2)NC(=O)C(CSCc2cc(C)ccc2C)N3)cc1OC` (centres undefined), the Potency is 23.1 µM (active) and the cell number change was 3.36%.
Turning to `COc1ccccc1/C=c1\sc2nc(-c3ccccc3OC)nn2c1=O`, the “lipid storage change, negative = inhibition” value is -3.78% (inactive) and the cell number change worked out at -6.9%.
As for `CCn1c(=O)n(CC)c2cc(N3CCCC3)c(NC(=O)c3ccc(C)cc3)cc21`, the call was inactive and the cell number change was -23.8%.
For `CCC(C(=O)NC1CCCCC1)n1c(SCc2cccc(C)c2)nc2ccncc21` (centres undefined), the “lipid storage change, negative = inhibition” value was 19.5% (inactive) and the cell number change is -1.51%.
As to `Cc1cccc(-n2cc(-c3ccccc3)c3c(N4CCOCC4)ncnc32)c1`, the “lipid storage change, negative = inhibition” value is 8.58% (inactive) and the cell number change worked out at 18.2%.
In the case of `Nn1c(SCC(=O)NC2CCCCC2)nnc1-c1ccc(Cl)cc1`, the “lipid storage change, negative = inhibition” value is -4.17% (inactive) and the cell number change was 17.9%.
On the same counts, the results for `COc1ccccc1C(=O)Nc1ccc(Br)cc1C` are 7.89% (inactive) and 6.15%.
The like results for `CC(=O)CCc1oc2ccc(C)cc2c1-c1ccccc1` were, in that order, 20.7% (inactive) and 1.81%.
The like results for `O=C(N/N=C/c1ccc2ccccc2c1)c1ccc(COc2ccc3c(c2)CCC3)o1` were, in that order, -2.67% (inactive) and -8.3%.
As to `COc1ccc(CN2C(=O)c3cccnc3C2=O)cc1S(=O)(=O)N1CCCCC1`, the Potency is 1.64 µM (active) and the cell number change worked out at -13.9%.
As for `CCCSc1nc(C)cc(=O)[nH]1`, the outcome was inactive and the cell number change was 7.07%.
Take `CC(C)CC(NC(=O)C(NC(=O)OC(C)(C)C)C(C)C)C(N)=O` (centres undefined): the “lipid storage change, negative = inhibition” value was 25.3% (inactive) and the cell number change was 1.19%.
On the same counts, the results for `COc1ccc(NC(=O)Cn2cnc3c(nnn3-c3ccc(C)cc3)c2=O)cc1` are -12.6% [at 9.22 µM] (inactive) and -12.8%.
As for `Cc1[nH]c(=S)c(C#N)c(-c2ccccc2)c1C(=O)Nc1ccccc1`, the Potency was 7.31 µM (active) and the cell number change was -24.7%.
Regarding `CCn1c(=N)c(S(=O)(=O)c2ccc(C)cc2)cc2c(=O)n3ccccc3nc21`, the “lipid storage change, negative = inhibition” value is 16.3% (inactive) and the cell number change is 11.4%.
On the same counts, the results for `COc1ccccc1NC(=O)N1C2CCCC1CC(NC(=O)c1ccccc1)C2` (centres undefined) are -1.34% (inactive) and 9.36%.
The like results for `Nc1nc(-c2ccccc2)c(-c2ccccc2)o1` were, in that order, 7.81% (inactive) and 3.44%.
On the same counts, the results for `CCC(=O)Nc1ccc(NC(=O)CSc2nnnn2-c2ccc3c(c2)OCCO3)cc1` are 7.85% (inactive) and 5.29%.
For `CSc1nsc(SCC(=O)Nc2ccc(C(N)=O)cc2)n1`, the Potency is 6.51 µM (active) and the cell number change is 8.7%.
Take `O=C(NC1CCCC1)C(c1ccncc1)N(C(=O)Cc1cccs1)c1ccc(F)cc1` (centres undefined): the Potency was 29.1 µM (active) and the cell number change was 3.33%.
Regarding `S=C1NCCOCCNC(=S)NCCOCCOCCN1`, the “lipid storage change, negative = inhibition” value is -11.6% (inactive) and the cell number change was 28%.
With `COc1ccc(C)cc1NC(=O)CCCN1C(=S)NC(C)(C)CC1C` (centres undefined), the “lipid storage change, negative = inhibition” value is 17.4% (inactive) and the cell number change was -1.97%.
As to `O=C(O)c1ccc(CNC(=O)c2ccc(S(=O)(=O)N3CCCCC3)cc2)cc1`, the outcome was inactive and the cell number change is -13.8%.
As to `O=C(CN1CCCc2ccccc21)NC(=O)NCc1ccco1`, the compound was called inactive and the cell number change was found to be 15.9%.
Regarding `COc1ccc(C2NN=C(c3ccc(C)cc3)S2)cc1` (centres undefined), the result was inactive and the cell number change was 14.2%.
Turning to `COC(=O)C(NC(=O)c1ccccc1C)(Nc1ncc(S(=O)(=O)c2ccc([N+](=O)[O-])cc2)s1)C(F)(F)F` (centres undefined), the “lipid storage change, negative = inhibition” value was -0.188% (inactive) and the cell number change amounted to -2.46%.
Turning to `O=c1c(Cl)c(N2CCNCC2)cnn1C12CC3CC(CC(C3)C1)C2`, the “lipid storage change, negative = inhibition” value is 1.07% (inactive) and the cell number change was 5.13%.
With `COc1ccc(OCC(=O)Nc2ccc(NC(=O)c3cccs3)c(OC)c2)cc1`, the “lipid storage change, negative = inhibition” value was -5.31% (inactive) and the cell number change was found to be 10.8%.
For the compound `CC(=O)NNC(=S)NCCc1ccccc1`, the “lipid storage change, negative = inhibition” value is 6.36% (inactive) and the cell number change is 6.47%.
As to `CCOC(=O)C1CCN(CC(O)COCc2ccc(Cl)cc2)CC1` (centres undefined), the Potency is 18.4 µM (active) and the cell number change was 16.5%.
With `O=C1O/C(=C\C(=O)N2CCOCC2)c2ccccc21`, the “lipid storage change, negative = inhibition” value is 7.9% (inactive) and the cell number change was 1.94%.
For the compound `COc1cc(CNC2CCCCC2OC)cc(OC)c1OC` (centres undefined), the “lipid storage change, negative = inhibition” value was -4.46% (inactive) and the cell number change is 3.58%.
Regarding `COc1cc(NC(=O)c2ccccc2Cl)ccc1NC(=O)c1cccs1`, the “lipid storage change, negative = inhibition” value was -3.53% (inactive) and the cell number change was determined as 16.4%.
For the compound `Cc1c(N(C(=O)c2cnccn2)C2(C(=O)NC3CCCC3)CCCCC2)c(=O)n(-c2ccccc2)n1C`, the call was inactive and the cell number change is -4%.
